# Values joined by “and” are separate entries in the source; they are usually repeats but may differ in a detail not shown here. Identical values can stand only once. Records with an inconclusive call do not appear. Active and inactive are the calls of the source. The calls were made as follows, unless noted: active = hit-call score of the fitted dose curve at least 0.9, where 1 is the maximum; inactive = score below 0.9.
# Experiments:
# [1] = read-out: Interleukin-8 (IL8), CXCL8 (gene 3576); test: BSK_SAg_IL8: BioMAP Diversity Plus: SAg Assay for Interleukin-8 (IL8) Biomarker Activity (AID 2283094); settings: primary human HUVEC with PBMC; actives raise or lower the signal
# Procedure, shortened: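 ELISA read-out of IL-8 in a primary human vascular co-culture (umbilical vein endothelium plus PBMC), taken 24 h after compound addition. Values derive from bidirectional fits against DMSO negative controls.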
# [2] = BSK_SAg_Proliferation: Cell Proliferation Assessment in the BioMAP Diversity Plus: SAg Assay (AID 2283095); settings: primary human HUVEC with PBMC;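 also: relative cell number as total protein by SRB absorbance in sub-confluent culture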
# Procedure, shortened: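 Cells (endothelium plus PBMC, human primary) were dosed with chemical, cultured 96 h, fixed in 10% TCA and stained with 0.1% SRB. Absorbance at 560 nm gave relative protein, fitted bidirectionally relative to DMSO.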
# [3] = BSK_SAg_SRB: Viability Assessment in the BioMAP Diversity Plus: SAg Assay (AID 2283096); settings: primary human HUVEC with PBMC;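 also: cells read one day after compound addition; hits may be either gain or loss of signal compared with DMSO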
# Procedure, shortened: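 Total protein by sulforhodamine B staining, 24 h after dosing, in HUVEC–PBMC co-culture; DMSO-referenced bidirectional fitting.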
# [4] = target: human CYP2D6, CYP2D6 (gene 1565) (UniProt P10635); test: NVS_ADME_hCYP2D6: NovaScreen (NVS) CYP450-related Enzyme Activity (ADME) Assay for human CYP2D6 (AID 2283107; active = hit-call score of the fitted dose curve at least 0.9, where 1 is the maximum)
# Sequence of human CYP2D6, CYP2D6 (gene 1565) (P10635 whole entry, looked up): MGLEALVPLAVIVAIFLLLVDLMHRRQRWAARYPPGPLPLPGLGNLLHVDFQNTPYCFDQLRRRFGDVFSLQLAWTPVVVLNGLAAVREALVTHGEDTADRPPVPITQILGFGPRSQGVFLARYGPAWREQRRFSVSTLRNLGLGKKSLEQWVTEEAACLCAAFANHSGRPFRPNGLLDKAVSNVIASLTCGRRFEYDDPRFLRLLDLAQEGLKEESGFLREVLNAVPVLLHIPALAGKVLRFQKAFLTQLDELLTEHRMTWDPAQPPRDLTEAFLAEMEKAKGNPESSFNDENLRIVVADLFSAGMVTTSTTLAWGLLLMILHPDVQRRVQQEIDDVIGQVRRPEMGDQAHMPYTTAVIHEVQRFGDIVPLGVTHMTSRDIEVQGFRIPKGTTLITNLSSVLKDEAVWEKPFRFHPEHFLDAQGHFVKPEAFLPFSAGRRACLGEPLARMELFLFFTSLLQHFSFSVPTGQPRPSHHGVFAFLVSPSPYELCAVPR
# Procedure, shortened: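 Compounds were first tested in duplicate at 10 uM against recombinant enzyme produced in insect cells, with substrate turnover measured by fluorescence after 1 hour. Decreased signal, referenced to acetonitrile vehicle, was taken as reduced enzyme activity. Active chemicals went on to concentration-response testing.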
# [5] = target: human CYP1A2, CYP1A2 (gene 1544) (UniProt P05177); test: NVS_ADME_hCYP1A2: NovaScreen (NVS) CYP450-related Enzyme Activity (ADME) Assay for human CYP1A2 (AID 2283102; active = hit-call score of the fitted dose curve at least 0.9, where 1 is the maximum;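 also: fluorescence from turnover of a fluorogenic substrate by recombinant insect-cell CYP1A2; potency for inhibition since loss of fluorescence marks reduced CYP1A2 activity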)
# Sequence of human CYP1A2, CYP1A2 (gene 1544) (P05177 whole entry, looked up): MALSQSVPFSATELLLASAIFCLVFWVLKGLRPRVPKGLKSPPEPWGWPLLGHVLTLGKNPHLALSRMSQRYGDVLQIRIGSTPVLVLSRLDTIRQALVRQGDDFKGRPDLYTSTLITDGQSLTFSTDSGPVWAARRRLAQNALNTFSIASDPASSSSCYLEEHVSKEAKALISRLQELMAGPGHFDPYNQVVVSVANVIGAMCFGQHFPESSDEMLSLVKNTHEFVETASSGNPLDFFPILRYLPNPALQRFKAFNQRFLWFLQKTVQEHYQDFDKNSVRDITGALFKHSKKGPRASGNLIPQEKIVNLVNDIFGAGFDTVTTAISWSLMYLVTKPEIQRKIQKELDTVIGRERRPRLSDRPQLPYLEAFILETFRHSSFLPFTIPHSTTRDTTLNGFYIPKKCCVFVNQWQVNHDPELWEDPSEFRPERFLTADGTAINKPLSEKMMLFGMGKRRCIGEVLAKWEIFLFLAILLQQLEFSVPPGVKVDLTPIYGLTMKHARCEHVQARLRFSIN
# Procedure, shortened: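 Compounds were tested at 10 uM in duplicate against recombinant CYP1A2 produced in insect cells. Enzyme activity was measured by fluorescence 0.5 h after dosing, with loss of signal versus acetonitrile control. Active compounds were re-tested in concentration series.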
# [6] = target: human CYP2C9, CYP2C9 (gene 1559) (UniProt P11712); test: NVS_ADME_hCYP2C9: NovaScreen (NVS) CYP450-related Enzyme Activity (ADME) Assay for human CYP2C9 (AID 2283108; active = hit-call score of the fitted dose curve at least 0.9, where 1 is the maximum)
# Sequence of human CYP2C9, CYP2C9 (gene 1559) (P11712 whole entry, looked up): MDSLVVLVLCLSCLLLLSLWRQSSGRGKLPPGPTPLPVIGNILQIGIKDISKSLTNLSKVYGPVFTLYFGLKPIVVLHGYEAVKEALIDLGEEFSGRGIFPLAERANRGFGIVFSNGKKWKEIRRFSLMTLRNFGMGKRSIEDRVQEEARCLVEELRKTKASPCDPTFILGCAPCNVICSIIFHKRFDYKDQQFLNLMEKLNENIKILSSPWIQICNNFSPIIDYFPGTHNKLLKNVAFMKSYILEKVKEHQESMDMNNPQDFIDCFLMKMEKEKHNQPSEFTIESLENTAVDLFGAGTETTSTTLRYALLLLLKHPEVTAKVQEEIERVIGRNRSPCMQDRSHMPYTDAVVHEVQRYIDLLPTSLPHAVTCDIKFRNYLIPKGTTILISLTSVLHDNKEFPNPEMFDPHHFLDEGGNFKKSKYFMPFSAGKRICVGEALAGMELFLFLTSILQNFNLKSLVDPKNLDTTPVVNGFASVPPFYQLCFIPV
# Procedure, shortened: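 Fluorescence readout of CYP2C9 activity (SF9-expressed human enzyme) at 0.75 h. The primary screen used 10 uM in duplicate, with concentration-response follow-up for actives; acetonitrile was the negative control.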
# [7] = target: Cytochrome P450 3A4 (Homo sapiens) (UniProt P08684); test: NVS_ADME_hCYP3A4: NovaScreen (NVS) CYP450-related Enzyme Activity (ADME) Assay for human CYP3A4 (AID 2283110; active = hit-call score of the fitted dose curve at least 0.9, where 1 is the maximum)
# Sequence of Cytochrome P450 3A4 (Homo sapiens) (P08684 whole entry, looked up): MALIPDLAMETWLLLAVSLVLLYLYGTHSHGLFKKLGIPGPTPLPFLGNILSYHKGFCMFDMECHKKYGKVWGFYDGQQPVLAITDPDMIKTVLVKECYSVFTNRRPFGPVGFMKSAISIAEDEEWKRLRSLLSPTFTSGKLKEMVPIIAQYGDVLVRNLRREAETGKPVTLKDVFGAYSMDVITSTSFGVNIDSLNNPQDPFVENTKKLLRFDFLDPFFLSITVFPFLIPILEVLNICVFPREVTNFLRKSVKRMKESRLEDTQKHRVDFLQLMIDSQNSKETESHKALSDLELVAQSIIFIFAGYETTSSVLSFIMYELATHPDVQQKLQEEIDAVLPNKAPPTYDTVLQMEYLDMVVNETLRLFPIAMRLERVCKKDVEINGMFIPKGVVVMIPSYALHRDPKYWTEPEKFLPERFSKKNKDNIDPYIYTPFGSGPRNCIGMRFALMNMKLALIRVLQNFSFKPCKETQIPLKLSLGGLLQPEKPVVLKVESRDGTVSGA
# Method: NVS_ADME_hCYP3A4 is a biochemical, single-readout assay that uses extracted gene-proteins from insect cells in a cell-free assay. Measurements were taken 0.33 hour after chemical dosing in a 96-well plate.NVS_ADME_hCYP3A4 is one of one assay component(s) measured or calculated from the NVS_ADME_hCYP3A4 assay. It is designed to make measurements of enzyme activity, a form of enzyme reporter, as detected with fluorescence intensity signals by Fluorescence technology.Data from the assay component NVS_ADME_hCYP3A4 was analyzed into 1 assay endpoint. This assay endpoint, NVS_ADME_hCYP3A4, was analyzed in the positive analysis fitting direction relative to Acetonitrile as the negative control and baseline of activity. Using a type of enzyme reporter, loss-of-signal activity can be used to understand changes in the enzymatic activity as they relate to the gene CYP3A4. Furthermore, this assay endpoint can be referred to as a primary readout, because this assay has produced multiple assay endpoints where this one serves a enzymatic activity function. To generalize the intended target to other relatable targets, this assay endpoint is annotated to the cyp intended target family, where the subfamily is xenobiotic metabolism. […]
# [8] = target: human CYP19A1, CYP19A1 (gene 1588) (UniProt P11511); test: NVS_ADME_hCYP19A1: NovaScreen (NVS) CYP450-related Enzyme Activity (ADME) Assay for human CYP19A1 (AID 2283098; active = hit-call score of the fitted dose curve at least 0.9, where 1 is the maximum;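 as to AC50: potency for inhibitors seen as loss of fluorescent enzyme signal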)
# Sequence of human CYP19A1, CYP19A1 (gene 1588) (P11511 whole entry, looked up): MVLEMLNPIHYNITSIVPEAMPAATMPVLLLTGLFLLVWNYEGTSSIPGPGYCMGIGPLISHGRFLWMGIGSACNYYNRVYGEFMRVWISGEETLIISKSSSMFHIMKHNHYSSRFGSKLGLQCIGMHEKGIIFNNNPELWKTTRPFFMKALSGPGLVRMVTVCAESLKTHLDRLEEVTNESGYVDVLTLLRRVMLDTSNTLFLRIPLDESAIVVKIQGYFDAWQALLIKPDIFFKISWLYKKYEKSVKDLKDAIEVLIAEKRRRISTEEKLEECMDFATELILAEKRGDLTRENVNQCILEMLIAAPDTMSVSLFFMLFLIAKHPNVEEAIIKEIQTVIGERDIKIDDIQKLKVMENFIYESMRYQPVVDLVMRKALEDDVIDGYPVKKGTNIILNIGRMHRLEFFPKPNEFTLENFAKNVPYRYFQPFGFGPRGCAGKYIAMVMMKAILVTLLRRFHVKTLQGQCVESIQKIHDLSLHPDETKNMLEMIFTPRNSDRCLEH
# Procedure, shortened: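 Biochem, cell-free; recombinant enzyme + specific substrate; fluorescence intensity at 0.5 h post-dose; 10 uM duplicate primary, conc. series for actives; acetonitrile = negative control/baseline; positive and negative controls on every plate.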
# [9] = target: Cytochrome P450 2C18 (Homo sapiens) (UniProt P33260); test: NVS_ADME_hCYP2C18: NovaScreen (NVS) CYP450-related Enzyme Activity (ADME) Assay for human CYP2C18 (AID 2283103)
# Sequence of Cytochrome P450 2C18 (Homo sapiens) (P33260 whole entry, looked up): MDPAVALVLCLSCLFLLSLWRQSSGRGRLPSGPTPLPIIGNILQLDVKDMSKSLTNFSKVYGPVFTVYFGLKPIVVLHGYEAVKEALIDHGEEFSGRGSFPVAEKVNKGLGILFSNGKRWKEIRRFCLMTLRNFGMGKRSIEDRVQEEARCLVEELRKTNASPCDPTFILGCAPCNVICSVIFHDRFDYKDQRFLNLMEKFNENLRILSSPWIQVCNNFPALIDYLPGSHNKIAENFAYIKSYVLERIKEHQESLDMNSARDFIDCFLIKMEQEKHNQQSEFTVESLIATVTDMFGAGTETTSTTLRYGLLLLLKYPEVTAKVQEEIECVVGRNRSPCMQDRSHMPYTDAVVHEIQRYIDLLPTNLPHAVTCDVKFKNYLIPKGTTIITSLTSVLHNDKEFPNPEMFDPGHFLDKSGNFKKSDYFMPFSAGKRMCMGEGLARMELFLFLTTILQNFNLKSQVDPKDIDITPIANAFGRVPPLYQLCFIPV
# Procedure, shortened: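 Cell-free recombinant human CYP2C18 with fluorogenic substrate; fluorescence intensity read 0.5 h after dosing. Single-point screen at 10 uM in duplicate, then concentration-response up to 20 uM; loss of signal fitted against acetonitrile baseline.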
# [10] = target: human CYP2B6, CYP2B6 (gene 1555) (UniProt P20813); test: NVS_ADME_hCYP2B6: NovaScreen (NVS) CYP450-related Enzyme Activity (ADME) Assay for human CYP2B6 (AID 2283101; active = hit-call score of the fitted dose curve at least 0.9, where 1 is the maximum)
# Sequence of human CYP2B6, CYP2B6 (gene 1555) (P20813 whole entry, looked up): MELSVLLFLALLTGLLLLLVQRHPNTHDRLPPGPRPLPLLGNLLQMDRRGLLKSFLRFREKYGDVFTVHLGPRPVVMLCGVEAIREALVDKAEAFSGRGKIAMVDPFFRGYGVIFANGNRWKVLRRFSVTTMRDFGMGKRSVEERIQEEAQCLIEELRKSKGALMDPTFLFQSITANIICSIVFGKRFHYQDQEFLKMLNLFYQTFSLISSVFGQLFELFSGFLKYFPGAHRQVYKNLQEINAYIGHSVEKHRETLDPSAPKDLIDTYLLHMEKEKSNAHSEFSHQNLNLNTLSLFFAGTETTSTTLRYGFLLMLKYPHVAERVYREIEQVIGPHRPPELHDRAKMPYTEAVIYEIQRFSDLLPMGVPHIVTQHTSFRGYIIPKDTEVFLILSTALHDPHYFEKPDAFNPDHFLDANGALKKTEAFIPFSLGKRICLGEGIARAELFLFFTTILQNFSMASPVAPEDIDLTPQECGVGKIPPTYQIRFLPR
# Procedure, shortened: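 Compounds were first screened in duplicate at 10 uM against recombinant enzyme, with the fluorescent product measured after 1 hour. Active compounds were retested over a concentration series. Loss of fluorescence versus acetonitrile control was scored as reduced enzyme activity.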
smiles,measurement,setting,value
Cc1cccc(OP(=O)(Oc2cccc(C)c2)Oc2cccc(C)c2)c1,outcome,[1],inactive
same,outcome,[2],inactive
same,outcome,[3],inactive
O=c1oc2ccccc2c(O)c1C(CC(O)c1ccc(-c2ccc(Br)cc2)cc1)c1ccccc1 (stereo not drawn),outcome,[1],inactive
same,AC50,[2],26.4 µM (active)
same,AC50,[3],19.1 µM (active)
[Cl][Sn]([c]1ccccc1)([c]1ccccc1)[c]1ccccc1,AC50,[1],0.253 µM (active)
same,AC50,[2],0.0609 µM (active)
same,AC50,[3],0.337 µM (active)
same,AC50,[4],997 nM (active)
CCOP(=O)(OCC)SCCSCC,outcome,[1],inactive
same,outcome,[2],inactive
same,outcome,[3],inactive
CCOCn1c(-c2ccc(Cl)cc2)c(C#N)c(Br)c1C(F)(F)F,AC50,[5],1.35 µM (active)
CCN(CC)C(=O)C(Cl)=C(C)OP(=O)(OC)OC,outcome,[1],inactive
same,outcome,[2],inactive
same,outcome,[3],inactive
O=C(O)C1(c2ccc3c(c2)OC[C@H](Cc2ccc(-c4ccccc4)cc2)[C@H]3O)CCCC1,AC50,[1],24.6 µM (active)
same,AC50,[2],16.7 µM (active)
same,AC50,[3],27.3 µM (active)
CCC(C)(C#N)N=NC(C)(C#N)CC (stereo not drawn),outcome,[1],inactive
same,outcome,[2],inactive
same,outcome,[3],inactive
Cc1ccccc1OP(=O)(Oc1ccccc1)Oc1ccccc1,AC50,[1],9.82 µM (active)
same,outcome,[2],inactive
same,AC50,[3],31.6 µM (active)
Cc1cc(C(C)(C)c2ccc(O)c(C)c2)ccc1O,outcome,[1],inactive
same,AC50,[2],18.2 µM (active)
same,outcome,[3],inactive
same,AC50,[6],942 nM (active)
same,outcome,[7],inactive
CCCCOC(=O)COC(=O)c1ccccc1C(=O)OCCCC,outcome,[1],inactive
same,outcome,[2],inactive
same,outcome,[3],inactive
CC(C)O.CC(C)O.OCCN(CCO)CCO.OCCN(CCO)CCO.[Ti],outcome,[1],inactive
same,outcome,[2],inactive
same,outcome,[3],inactive
O=C1c2ccccc2C(=O)C1C(=O)C(c1ccccc1)c1ccc(Cl)cc1 (stereo not drawn),AC50,[8],5.08 µM (active)
Oc1c(Br)cc(Br)cc1Br,outcome,[1],inactive
same,AC50,[2],20 µM (active)
same,AC50,[3],31.7 µM (active)
CCOP(=O)(OCC)OC(=CCl)c1ccc(Cl)cc1Cl,outcome,[1],inactive
same,outcome,[2],inactive
same,outcome,[3],inactive
O=S(=O)(C(Cl)(Cl)Cl)C(Cl)(Cl)Cl,AC50,[1],1.79 µM (active)
same,AC50,[2],0.798 µM (active)
same,AC50,[3],3.74 µM (active)
C=CC(Cl)CCl (stereo not drawn),outcome,[1],inactive
same,outcome,[2],inactive
same,outcome,[3],inactive
CC(C)(COCC1CO1)COCC1CO1 (stereo not drawn),outcome,[1],inactive
same,AC50,[2],36.7 µM (active)
same,outcome,[3],inactive
Oc1cccc(-c2ccccc2)c1,outcome,[1],inactive
same,AC50,[2],20 µM (active)
same,AC50,[3],20 µM (active)
CC1(C)[C@H](C(=O)O[C@H](C#N)c2cccc(Oc3ccccc3)c2)[C@@H]1/C=C(\Cl)C(F)(F)F,outcome,[1],inactive
same,AC50,[2],17.1 µM (active) and 3.97 µM (active)
same,outcome,[3],inactive
same,AC50,[9],951 nM (active)
CCCCN(CCCC)C(=S)[S-].CCCCN(CCCC)C(=S)[S-].[Ni+2],outcome,[1],inactive
same,outcome,[2],inactive
same,outcome,[3],inactive
Oc1ccc(Cc2ccc(O)cc2)cc1,outcome,[1],inactive
same,outcome,[2],inactive
same,outcome,[3],inactive
same,AC50,[6],321 nM (active)
C[C@]12CC[C@@H](O)C[C@@H]1CC[C@@H]1[C@@H]2CC[C@]2(C)C(=O)CC[C@@H]12,outcome,[1],inactive
same,outcome,[2],inactive
same,outcome,[3],inactive
CN(C)C(=S)S,outcome,[1],inactive
same,AC50,[2],0.488 µM (active)
same,outcome,[3],inactive
same,AC50,[5],5.64 µM (active)
Cc1ccc(OP(=O)(Oc2ccc(C)cc2C)Oc2ccc(C)cc2C)c(C)c1,AC50,[1],4.7 µM (active)
same,AC50,[2],12.9 µM (active)
same,AC50,[3],20 µM (active)
Nc1c(Oc2ccccc2)cc(O)c2c1C(=O)c1ccccc1C2=O,AC50,[1],1.56 µM (active)
same,outcome,[2],inactive
same,AC50,[3],2.22 µM (active)
c1ccc2sc(SNC3CCCCC3)nc2c1,outcome,[1],inactive
same,AC50,[2],29.2 µM (active)
same,outcome,[3],inactive
O=C(N[C@H]1CN2CCC1CC2)c1ccc2c(c1)OCCO2,outcome,[1],inactive
same,outcome,[2],inactive
same,outcome,[3],inactive
CCCCCCCCCCCCN(C)C,outcome,[1],inactive
same,outcome,[2],inactive
same,outcome,[3],inactive
CC(C)(C)c1ccccc1O,outcome,[1],inactive
same,outcome,[2],inactive
same,outcome,[3],inactive
same,outcome,[10],inactive
Nc1ccc(N)cc1,outcome,[1],inactive
same,outcome,[2],inactive
same,outcome,[3],inactive
same,outcome,[4],inactive
O=c1nc(O)n(Cl)c(=O)n1Cl,outcome,[8],inactive
Clc1cccc(Cl)c1Cl,outcome,[1],inactive
same,outcome,[2],inactive
same,outcome,[3],inactive
COCC(=O)N(c1c(C)cccc1C)[C@H](C)C(=O)OC,outcome,[1],inactive
same,outcome,[2],inactive
same,outcome,[3],inactive
N#CCCC(Br)(C#N)CBr (stereo not drawn),AC50,[1],20 µM (active)
same,AC50,[2],1.12 µM (active)
same,AC50,[3],11.5 µM (active)
same,AC50,[4],3080 nM (active)

# From PubChem BioAssay (EPA / NIEHS)
